Test results published in the supplement of paper PMC10981050.
Several values for one entry are separate records, joined by “and”; a condition that tells them apart may be missing. Equal values may be shown once. Where a name gives a salt, the structure may show the parent alone.

Tests used:
Experiment in all cases: cell viability relative to vehicle control; higher = less cytotoxic
Details in all cases: 10 µM
K562 = test system: K562
Summary of the method: (§1)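 Mutant clones made by CRISPR editing and their isogenic wild-type counterparts, from four leukaemia lines, were exposed to a single 10 µM dose of each library compound for 48 h. The supernatant was then removed and CellTiter-Glo luminescence was read. Viability was reported as percent of the on-plate vehicle control.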

MARIMO = test system: MARIMO
Summary of the method: as §1

MOLM14 = test system: MOLM14
Summary of the method: as §1

OCI-AML2 = test system: OCI-AML2
Summary of the method: as §1

| SMILES | cell viability (K562; SRSF2 genotype: SRSF2 P95H/wt) | cell viability (K562; SRSF2 genotype: SRSF2 wt/wt) [%] | cell viability (MARIMO; SRSF2 genotype: SRSF2 P95H/wt) [%] | cell viability (MARIMO; SRSF2 genotype: SRSF2 wt/wt) [%] | cell viability (MOLM14; SRSF2 genotype: SRSF2 P95H/wt) [%] | cell viability (MOLM14; SRSF2 genotype: SRSF2 wt/wt) [%] | cell viability (OCI-AML2; SRSF2 genotype: P95H/wt) [%] | cell viability (OCI-AML2; SRSF2 genotype: wt/wt) [%] |
| --- | --- | --- | --- | --- | --- | --- | --- | --- |
| CCCNS(=O)(=O)Nc1ncnc(OCCOc2ncc(Br)cn2)c1-c1ccc(Br)cc1 [Macitentan] | 104% and 105% | 96.8 | 100 | 118 | 103 | 110 | 102 | 110 |
| Cn1cc(/C=C/C(=O)c2cccc(F)c2)cc1/C=C/C(=O)NO | 90.3% and 97.5% | 99.5 | 61.5 | 72.4 | 70.1 | 64.5 | 59.5 | 65.3 |
| Clc1ccc(C(c2ccccc2Cl)C(Cl)Cl)cc1 (stereo not given) [Mitotane] | 91.2% and 89.1% | 87.6 | 83 | 106 | 90.8 | 84.8 | 93.7 | 107 |
| CCOC(=O)CCNc1cc(N2CCc3ccccc3CC2)nc(-c2ccccn2)n1 | 26.1% and 28.9% | 27.6 | 25.8 | 27.4 | 30.4 | 24.4 | 28.8 | 25.8 |
| CCCn1/c(=N/C(=O)c2cccc(C(N)=O)c2)[nH]c2ccccc21 [Takinib] | 100% | 96.3 | 98.8 | 103 | 77.8 | 91 | 74.7 | 84.3 |
| C[C@H](NC(=O)CCC(F)(F)F)C(=O)N[C@@H]1C(=O)N(CCO)c2ncccc2-c2ccccc21 | 103% and 104% | 95.9 | 97.4 | 108 | 109 | 103 | 89.4 | 99.8 |
| CC(=O)C1=C(O)C=C2Oc3c(C(C)=O)c(O)c(C)c(O)c3C2(C)C1=O (single isomer, unassigned; (+)) [(+)-Usniacin (D-Usnic acid)] | 98.5% and 99.9% | 97.7 | 95.4 | 106 | 95 | 99 | 90.8 | 98.9 |
| C=C[C@@H]1CNC(=S)O1 [Epigoitrin] | 103% and 97.6% | 101 | 91.3 | 93.1 | 101 | 99.2 | 103 | 104 |
| CC(C)=CCC[C@](C)(O[C@@H]1O[C@H](CO)[C@@H](O)[C@H](O)[C@H]1O)[C@H]1CC[C@]2(C)[C@@H]1[C@H](O)C[C@@H]1[C@@]3(C)CC[C@H](O)C(C)(C)[C@@H]3[C@@H](O)C[C@]12C [Ginsenoside F1] | 107% and 106% | 102 | 105 | 97.8 | 109 | 104 | 105 | 106 |
| CNCc1ccc(C)c(NC(=O)c2ccc(Nc3nc(-c4ccccc4)c4ccccc4n3)cc2)c1 | 0.99% and 1.39% | 1.34 | 0.68 | 0.61 | 0.42 | 0.52 | 0.4 | 0.57 |
| C[C@@H](N)[C@H]1CC[C@H](C(=O)Nc2ccncc2)CC1 | 105% and 97.4% | 102 | 93.7 | 94.6 | 97.2 | 96.9 | 85.9 | 91.2 |
| COc1cc(C=O)ccc1OC(C)=O [Acetylvanillin] | 99.2% and 99.9% | 99.7 | 104 | 103 | 104 | 101 | 98.4 | 104 |
| Nc1ccc(C(=O)Nc2cccc(-c3nc(N4CCOCC4)c4oc5ncccc5c4n3)c2)cn1 | 75.4% and 89.9% | 95.8 | 73.7 | 79.4 | 103 | 104 | 86.7 | 89.1 |
| O=c1c(O)c(-c2ccc(O)cc2O)oc2cc(O)cc(O)c12 [Morin hydrate (Aurantica)] | 94.3% and 106% | 106 | 108 | 108 | 107 | 107 | 107 | 102 |
| CNC(=O)c1cc(COc2nnc(Nc3ccc(Cl)cc3)c3ccoc23)ccn1 [Telatinib (BAY 57-9352)] | 94.6% and 90.8% | 98.7 | 106 | 106 | 108 | 97.3 | 90.6 | 99.5 |
| Cc1cc(C2CCCCC2)n(O)c(=O)c1 [Ciclopirox (Penlac)] | 54.8% and 52% | 42.2 | 14.8 | 21.8 | 7.11 | 2.18 | 15.5 | 16.3 |
| O=C(c1ccc(Oc2ccccc2)cc1Cl)c1c[nH]c2ncnc(N[C@@H]3CC[C@@H](CO)OC3)c12 | 9.11% and 19% | 14.3 | 23.1 | 22.1 | 12.6 | 17 | 13.4 | 16.1 |
| CCCCOc1ccc(CC(=O)NO)cc1 [Bufexamac] | 95% and 94.9% | 98.8 | 91.6 | 88.7 | 85.7 | 93.1 | 98.1 | 91.8 |
| COc1ccc([C@@H]2CC(=O)c3c(O)cc(O[C@@H]4O[C@H](CO[C@@H]5O[C@@H](C)[C@H](O)[C@@H](O)[C@H]5O)[C@@H](O)[C@H](O)[C@H]4O)cc3O2)cc1O [Hesperidin] | 105% and 115% | 111 | 107 | 109 | 109 | 113 | 112 | 97.2 |
| [Na+].[Na+].[Na+].[Na+].[Na+].[Na+].[O]=[W](=[O])([O-])[O-].[O]=[W](=[O])([O-])[O-].[O]=[W](=[O])([O-])[O-].[O]=[W](=[O])=[O].[O]=[W](=[O])=[O].[O]=[W](=[O])=[O].[O]=[W](=[O])=[O].[O]=[W](=[O])=[O].[O]=[W](=[O])=[O].[O]=[W](=[O])=[O].[O]=[W](=[O])=[O].[O]=[W](=[O])=[O] [SodiuM Metatungstate] | 103% and 109% | 106 | 121 | 106 | 103 | 109 | 88.9 | 93.5 |

| SMILES | cell viability (K562; SRSF2 genotype: SRSF2 P95H/wt) | cell viability (K562; SRSF2 genotype: SRSF2 wt/wt) [%] | cell viability (MARIMO; SRSF2 genotype: SRSF2 P95H/wt) [%] | cell viability (MARIMO; SRSF2 genotype: SRSF2 wt/wt) [%] | cell viability (MOLM14; SRSF2 genotype: SRSF2 P95H/wt) [%] | cell viability (MOLM14; SRSF2 genotype: SRSF2 wt/wt) [%] | cell viability (OCI-AML2; SRSF2 genotype: P95H/wt) [%] | cell viability (OCI-AML2; SRSF2 genotype: wt/wt) [%] |
| --- | --- | --- | --- | --- | --- | --- | --- | --- |
| CC(C)(CO)c1cc2cc(NC(=O)C3(c4ccc5c(c4)OC(F)(F)O5)CC3)c(F)cc2n1C[C@@H](O)CO | 95.8% and 95.3% | 87.5 | 92.7 | 109 | 91.5 | 91.7 | 95.7 | 96 |
| CN(c1ccccc1CNc1nc(Nc2ccc3c(c2)CC(=O)N3)ncc1C(F)(F)F)S(C)(=O)=O | 17% and 28.3% | 16.4 | 8.93 | 3.27 | 0.69 | 0.39 | 1.33 | 13.7 |
| COc1cc(-c2coc3cc4c(c(OC)c3c2=O)OCO4)cc(OC)c1OC [Irisflorentin] | 93.9% and 96.7% | 93.6 | 89.8 | 96.8 | 96.8 | 97.9 | 81.6 | 90.9 |
| CN[C@@H](C)C(=O)N[C@H](C(=O)N1CCC[C@H]1C(=O)N[C@H](C(=O)NCCCCCCNC(=O)[C@@H](NC(=O)[C@@H]1CCCN1C(=O)[C@@H](NC(=O)[C@H](C)NC)C1CCCCC1)C(c1ccccc1)c1ccccc1)C(c1ccccc1)c1ccccc1)C1CCCCC1 | 0.93% and 3.98% | 3.06 | 29.5 | 8.11 | 0.7 | 0.53 | 4.1 | 9.14 |
| CC(=O)Oc1ccc(C(=C2CCCCC2)c2ccc(OC(C)=O)cc2)cc1 [Cyclofenil] | 98% and 94.2% | 98.5 | 96.8 | 95.8 | 94.3 | 102 | 96.8 | 96.9 |
| C/C(=C\C(=O)Nc1ccccc1C(=O)O)c1ccc2ccccc2c1 | 101% and 90.8% | 106 | 84.3 | 98.2 | 88.5 | 92.8 | 95.1 | 93.6 |
| CCCOc1ccc2[nH]c(NC(=O)OC)nc2c1 [Oxibendazole] | 15.3% and 34.8% | 28 | 6.59 | 7.72 | 10.9 | 3.24 | 4.68 | 8.07 |
| CCOC(=O)C1=C(C)NC(C)=C(C(=O)OCC)C1c1ccccc1/C=C/C(=O)OC(C)(C)C [Lacidipine (Lacipil, Motens)] | 51% and 64.8% | 53.2 | 53.8 | 40.3 | 49.7 | 39.8 | 44 | 42.9 |
| O=C(C1CCCCC1)N1CC(=O)N2CCc3ccccc3C2C1 (stereo not given) [Praziquantel (Biltricide)] | 105% and 101% | 102 | 109 | 107 | 111 | 109 | 115 | 103 |
| O=C(CCCCc1ccc2c(c1)OCO2)N1CCCCC1 [Tetrahydropiperine] | 91.7% and 93.2% | 97.2 | 88.6 | 102 | 89.8 | 93.9 | 85 | 88.3 |
| CN1CCN(c2nc(C3=C(c4c[nH]c5ccccc45)C(=O)NC3=O)c3ccccc3n2)CC1 [Sotrastaurin (AEB071)] | 88.8% and 91.3% | 81.6 | 72.4 | 80.5 | 30.8 | 21.6 | 32.8 | 50.3 |
| CO[C@H]1C[C@@H]2CC[C@@H](C)[C@@](O)(O2)C(=O)C(=O)N2CCCC[C@H]2C(=O)O[C@H]([C@H](C)C[C@@H]2CC[C@H](n3cnnn3)[C@H](OC)C2)CC(=O)[C@H](C)/C=C(\C)[C@@H](O)[C@@H](OC)C(=O)[C@H](C)C[C@H](C)/C=C/C=C/C=C/1C [Zotarolimus (ABT-578)] | 67.9% and 74.2% | 66.1 | 77 | 76.9 | 60.8 | 56.5 | 64.2 | 61.1 |
| O=c1ccn([C@@H]2O[C@H](CO)[C@@H](O)[C@H]2O)c(=O)[nH]1 [Uridine] | 105% and 90% | 94.1 | 81.2 | 92.2 | 82.8 | 90 | 78.3 | 92.8 |
| COc1cccc(-n2c(=O)[nH]c3cc(Cl)n(-c4ccc(-c5cccc(OC)c5O)cc4)c3c2=O)c1 | 91.6% and 97.4% | 93 | 108 | 117 | 107 | 102 | 95.8 | 97.3 |
| Cc1ccc(Nc2c(F)cccc2Cl)c(CC(=O)O)c1 [Lumiracoxib (COX-189)] | 96% and 98.3% | 96.3 | 98.9 | 96 | 100 | 93.4 | 109 | 101 |
| O=c1[nH]c(=O)n(C2CC(O)C(CO)O2)cc1I (stereo not given) [Idoxuridin] | 86.7% and 92.3% | 77 | 102 | 98.3 | 80.5 | 88.1 | 83.3 | 84.3 |
| O=c1ncccn1[C@@H]1O[C@H](CO)[C@@H](O)[C@H]1O [Zebularine] | 90.9% and 85.1% | 82.2 | 87.7 | 91.4 | 89.7 | 89.7 | 96.6 | 86.6 |
| COC(=O)[C@H](CC(C)C)NC(=O)c1ccc(NC[C@@H](N)CS)cc1-c1cccc2ccccc12 [GGTI 298 TFA salt] | 7.41% and 14.8% | 31.9 | 55 | 51.1 | 41 | 50.6 | 40.6 | 37.7 |
| Cn1nnc(-c2ccc(-c3ccc(N4C[C@H](COP(=O)(O)O)OC4=O)cc3F)cn2)n1 [Tedizolid Phosphate] | 81.5% and 82.6% | 84.9 | 88.8 | 94.5 | 91.8 | 92.3 | 82.3 | 87.8 |
| OC1OC[C@@H](O)[C@@H](O)[C@@H]1O (stereo partly drawn) [D(-)-Arabinose] | 111% and 100% | 118 | 110 | 109 | 100 | 111 | 116 | 117 |
